The values that follow come from PubChem BioAssay.

Assay [1] can be described thus: A549 cell viability effects, profiling panel, calcein-AM fluorescence, 48 h, basal (AID 1162). Note: test concentration not given here. The conditions noted are these: higher = more signal.
Assay [2] in a line: adipocyte viability effects, profiling panel, cell-based, 3T3-L1 adipocytes, calcein-AM fluorescence, 48 h, basal (AID 1163). Note: test concentration not given here. Particulars: 3T3-L1 adipocytes viability, higher = more signal.
A short description of assay [3]: HepG2 cell viability effects, profiling panel, calcein-AM fluorescence, 48 h, basal (AID 1164). Note: test concentration not given here. Particulars: higher = more signal.
A short description of assay [4]: MM1S cell viability effects, profiling panel, calcein-AM fluorescence, 48 h, basal (AID 1165).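 Note: viability of MM1S multiple myeloma cells under basal unstimulated conditions; test concentration not given here.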 The conditions noted are these: higher = more signal.
The nature of assay [5]: basal RPMI8226 viability, no added stimulus, profiling panel, cell-based, calcein-AM fluorescence, 48 h, PK04 Diversity Set (AID 1166).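 Note: cells grown under basal conditions without added stimulus; test concentration not given here.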 The conditions noted are these: RPMI8226 myeloma viability, higher = more signal.
Assay [6] is described as follows: basal HepG2 mitochondrial membrane potential changes, profiling panel, cell-based, JC-1 fluorescence, 24 h, 100 nL compound (AID 1167). Note: test concentration not given here. Particulars: higher = more signal.
The nature of assay [7]: basal 3T3-L1 adipocyte mitochondrial potential changes, profiling panel, cell-based, JC-1 fluorescence, 3T3-L1 adipocytes, 24 h, 100 nL compound (AID 1168). Note: test concentration not given here. The conditions noted are these: JC-1 mitochondrial fluorescence, higher = more signal, called active from +8 up or from −8 down.
Assay [8] can be described thus: basal RPMI8226 mitochondrial membrane potential changes, profiling panel, cell-based, JC-1 fluorescence, 24 h, 100 nL compound (AID 1169). Note: test concentration not given here. Particulars: RPMI8226 myeloma, JC-1 mitochondrial potential fluorescence, higher = more signal.
Assay [9] is described as follows: basal MM1S mitochondrial membrane potential changes, profiling panel, cell-based, JC-1 fluorescence, 24 h, 100 nL compound (AID 1170). Note: test concentration not given here. Particulars: higher = more signal.
A short description of assay [10]: A549 lung cancer cell viability effects, profiling panel, resazurin fluorescence, 24 h, PK04 Diversity Set (AID 1171). Note: test concentration not given here. The conditions noted are these: higher = more signal, called active from +8 up or from −8 down. Background: Alamar Blue is a resazurin reagent that responds to reducing activity.
Assay [11] is described as follows: HepG2 liver cancer cell viability effects, profiling panel, resazurin fluorescence, 24 h, PK04 Diversity Set (AID 1172). Note: test concentration not given here. Particulars: higher = more signal.
Assay [12] is described as follows: basal S. cerevisiae growth modulation, no modifier, primary screen, OD600, strain BY4716, 24 h, basal condition (AID 1173). The conditions noted are these: OD600, 24 h, higher = more signal, called active from +8 up or from −8 down.
Assay [13] is described as follows: MM1S myeloma cell viability, profiling panel, resazurin fluorescence, basal, 24 h, PK04 Diversity Set (AID 1174).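 Note: MM1S multiple myeloma cell line; test concentration not given here.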 Particulars: higher = more signal, called active from +8 up or from −8 down.
Assay [14] has as its target Dihydroorotate dehydrogenase (quinone), mitochondrial (Plasmodium falciparum (isolate 3D7)) (UniProt Q08210). Put plainly: PfDHODH enzyme inhibitors, primary screen, biochemical, C-terminal His tag, absorbance 600 nm (AID 1175).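 Note: recombinant parasite enzyme with a five histidine tag at its C terminus; test concentration not given here.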 Particulars: DCIP absorbance 600 nm, higher = more signal, called active from +8 up or from −8 down.
The nature of assay [15]: P. aeruginosa biofilm formation inhibitors, primary screen, strain PAO1, LB-PBS medium, absorbance 600 nm (AID 1176). Note: test concentration not given here. The conditions noted are these: P. aeruginosa PAO1 growth/biofilm, A600, 12 h; higher = more signal.
The nature of assay [16]: S. cerevisiae RM11-1a growth modifiers, primary screen, strain RM11-1a, OD600, basal, 24 h (AID 1177).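 Note: cultures grown under basal conditions with no added stressor; test concentration not given here.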 Particulars: OD600, 24 h, higher = more signal, called active from +8 up or from −8 down.
The nature of assay [17]: E. coli acrAB mutant growth effects, primary screen, E. coli filamentation inducers, strain DRC39, OD650, 24 h (AID 1178).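 Note: growth measured as culture turbidity by optical density at 650 nm; test concentration not given here.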 Particulars: higher = more signal, called active from +8 up or from −8 down.
A short description of assay [18]: E. coli acrAB mutant growth effects, primary screen, E. coli filamentation inducers, strain DRC39, OD650, 48 h (AID 1179).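 Note: screen aims at cell division blockers that make cells filament.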 Particulars: E. coli DRC39 delta-acrAB growth, higher = more signal, called active from +8 up or from −8 down.
A short description of assay [19]: RPMI8226 myeloma cell viability, profiling panel, resazurin fluorescence, basal, 24 h, PK04 Diversity Set (AID 1180).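 Note: RPMI8826 multiple myeloma cell line at 5000 cells per well; test concentration not given here.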 Particulars: higher = more signal.
In assay [20] the target is E3 ubiquitin-protein ligase XIAP (Homo sapiens) (UniProt P98170). Kind of assay: XIAP binders, primary screen, biophysical, small-molecule microarray, fluorescence 635 nm (AID 1181).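 Note: score merges 667 nm emission and signal to noise over triplicate slides.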 Particulars: small-molecule microarray binding, higher = more signal.

Activity calls are given as the source filed them. Unless noted, the rule behind the calls is not given here.

Chain of Dihydroorotate dehydrogenase (quinone), mitochondrial (Plasmodium falciparum (isolate 3D7)) (Q08210 whole entry, looked up): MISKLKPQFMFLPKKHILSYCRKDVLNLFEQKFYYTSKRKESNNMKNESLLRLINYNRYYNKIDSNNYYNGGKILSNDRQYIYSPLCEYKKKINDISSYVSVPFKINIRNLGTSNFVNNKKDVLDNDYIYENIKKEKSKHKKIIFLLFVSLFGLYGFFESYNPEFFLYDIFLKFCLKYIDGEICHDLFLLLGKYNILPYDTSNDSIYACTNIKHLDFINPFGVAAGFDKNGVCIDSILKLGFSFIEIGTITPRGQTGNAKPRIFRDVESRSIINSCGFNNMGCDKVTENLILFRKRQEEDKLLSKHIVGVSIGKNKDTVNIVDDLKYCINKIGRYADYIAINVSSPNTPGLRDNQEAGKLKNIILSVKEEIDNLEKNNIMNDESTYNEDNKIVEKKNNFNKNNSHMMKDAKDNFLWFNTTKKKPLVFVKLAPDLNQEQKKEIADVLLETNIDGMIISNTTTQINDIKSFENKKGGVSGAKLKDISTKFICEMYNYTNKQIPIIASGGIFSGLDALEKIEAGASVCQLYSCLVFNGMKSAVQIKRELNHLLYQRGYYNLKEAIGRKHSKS
Chain of E3 ubiquitin-protein ligase XIAP (Homo sapiens) (P98170 whole entry, looked up): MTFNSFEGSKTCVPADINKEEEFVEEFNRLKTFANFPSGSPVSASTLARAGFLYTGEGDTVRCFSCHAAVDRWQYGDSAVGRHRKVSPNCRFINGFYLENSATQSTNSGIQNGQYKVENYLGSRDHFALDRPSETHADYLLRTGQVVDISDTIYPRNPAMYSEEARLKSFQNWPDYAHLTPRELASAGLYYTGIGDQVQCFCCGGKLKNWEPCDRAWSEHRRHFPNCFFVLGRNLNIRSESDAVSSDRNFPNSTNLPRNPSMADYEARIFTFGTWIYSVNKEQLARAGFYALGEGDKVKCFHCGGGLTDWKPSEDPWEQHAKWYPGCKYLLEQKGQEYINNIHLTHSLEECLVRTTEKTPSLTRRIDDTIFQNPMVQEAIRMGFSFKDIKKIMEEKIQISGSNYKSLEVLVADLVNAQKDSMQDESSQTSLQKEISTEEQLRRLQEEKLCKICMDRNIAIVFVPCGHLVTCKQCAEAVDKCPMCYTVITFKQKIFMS

Regarding `NC(=O)NCC#Cc1ccc2c(c1)[C@]1(C(=O)N2)[C@H](c2ccccc2OCCO)N2[C@H](c3ccccc3)[C@H](c3ccccc3)OC(=O)[C@H]2[C@@H]1C(=O)O`, the z-score in assay [1] is -0.371; in [2] it was -0.161; in assay [3], -1.06; in assay [4] it was -0.253; in assay [5], 0.713; in [6], -0.716. Further, the z-score was 0.485 (inactive) in assay [7]; 0.689 in [8]; -0.394 in assay [9]; 1.73 (inactive) in assay [10]; 1.87 in [11]; -0.462 (inactive) in assay [12]. In addition, the z-score in assay [13] was 0.877 (inactive); in assay [15] it was -0.0199 (inactive); in assay [16], -0.246 (inactive); in [17], 0.614 (inactive); in assay [18], -0.727 (inactive); in assay [19], 0.327. The composite z-score in assay [14] was -1.96 (inactive); in assay [20] it was -0.287.
With `O=C(NCCN1CCOCC1)[C@@H]1c2ccccc2C(=O)N(Cc2ccccc2Cl)[C@H]1c1ccc(CO)cc1`, the z-score is 0.53 in assay [1]; -0.249 in assay [2]; 1.15 in assay [3]; -0.142 in [4]; 0.125 in assay [5]; 3.16 in [6]. For the same compound, the z-score in assay [7] was 0.64 (inactive); in assay [8], -0.695; in assay [9], -0.408; in assay [10], 0.59 (inactive); in assay [11], -0.0211; in [12], 0.199 (inactive). Further, the z-score in assay [13] is -1.21 (inactive); in assay [15], 0.0993 (inactive); in assay [16] it was 0.593 (inactive); in assay [17], 0.447 (inactive); in assay [18], 0.865 (inactive); in [19] it was -0.831. Moreover, the composite z-score in assay [14] was -0.0473 (inactive); in assay [20], 0.0178.
On to `C=CC[C@]1(C(=O)N2CCCCC2)N=C(c2ccc(OCCCO)cc2)O[C@H]1c1ccccc1CN=[N+]=[N-]`, for which the z-score in [1] was -0.416; in assay [2], 0.132; in [3] it was 0.61; in [4] it was -1.11; in assay [5] it was -1.15; in [6], 0.574. The z-score was 0.32 (inactive) in assay [7]; -1.31 in [8]; -0.576 in assay [9]; 0.482 (inactive) in assay [10]; 0.948 in assay [11]; -1.03 (inactive) in [12]. Further, the z-score in assay [13] was -0.398 (inactive); in assay [15] it was -0.124 (inactive); in assay [16], 0.0349 (inactive); in assay [17], 0.552 (inactive); in [18], 1.11 (inactive); in assay [19], 0.128. In addition, the composite z-score was -0.709 (inactive) in [14] and 0.354 in [20].
Regarding `COCCOC(=O)N1C(=O)[C@@]2(c3cc(C#CC4=CCCCC4)ccc31)[C@H](c1ccccc1OCCO)N1[C@H](c3ccccc3)[C@H](c3ccccc3)OC(=O)[C@H]1[C@@H]2C(=O)NC[C@H](O)c1ccccc1`, the z-score in assay [1] was -1.86; in assay [2], 1.44; in assay [3], -0.529; in [4], -3.08; in assay [5], -3.9; in assay [6] it was 0.315. Also, the z-score in assay [7] was 2.5 (inactive); in assay [8] it was -0.817; in assay [9] it was -1.07; in [10], -1.59 (inactive); in assay [11] it was -1.14; in [12] it was 0.861 (inactive). Moreover, the z-score in assay [13] is -2.19 (inactive); in [15], 1.92 (inactive); in assay [16], 2.08 (inactive); in assay [17], -0.609 (inactive); in assay [18], -0.255 (inactive); in [19], -3.52. Also, the composite z-score in assay [14] is -0.158 (inactive); in [20], -0.0476.
Turning to `COc1ccc([Si](C)(C)[C@H]2[C@H](CC(=O)N3Cc4ccccc4C[C@H]3CO)O[C@@]3(C(=O)N(Cc4ccc(N5CCOC5=O)cc4)c4ccccc43)[C@@H]2C)cc1`, the z-score in assay [1] was -0.135; in assay [2] it was 1.35; in [3], -0.919; in assay [4], -2.92; in assay [5], -4.23; in [6], -0.0556. In addition, the z-score in [7] was 0.19 (inactive); in assay [8] it was -1.04; in assay [9], -1.94; in assay [10], -0.0717 (inactive); in assay [11], -0.418; in [12] it was -0.895 (inactive). The z-score in assay [13] was -3.41 (inactive); in assay [15], 0.732 (inactive); in [16], 0.543 (inactive); in [17] it was 0.166 (inactive); in assay [18], -0.207 (inactive); in assay [19], -2.27. Further, the composite z-score in assay [14] is -1.03 (inactive); in assay [20], -0.105.
In the case of `COCCOC(=O)N1C(=O)[C@@]2(c3cc(C#CC4(O)CCCCCC4)ccc31)[C@H](C(=O)Nc1nc3ccccc3s1)[C@H]1C(=O)O[C@H](c3ccccc3)[C@H](c3ccccc3)N1[C@@H]2c1ccc(O)cc1`, the z-score in assay [1] was 0.638; in [2], -0.457; in assay [3], 0.74; in assay [4] it was -0.227; in assay [5], -2.46; in assay [6] it was -3.17. The z-score in [7] was -0.421 (inactive); in assay [8], -0.897; in assay [9], -0.897; in assay [10], -0.436 (inactive); in assay [11], -0.0328; in assay [12], -0.873 (inactive). In addition, the z-score in [13] is -0.858 (inactive); in [15], 0.598 (inactive); in [16] it was 1.24 (inactive); in [17] it was 0.487 (inactive); in assay [18], 0.613 (inactive); in assay [19], -0.945. Further, the composite z-score in assay [14] was -1.03 (inactive); in [20], -0.0274.
As to `CC(C)(C)OC(=O)CC[C@@]1(C(=O)NCC(O)CO)N=C(c2ccc(OCCCO)cc2)O[C@@H]1c1ccccc1CN=[N+]=[N-]` (stereo not given in full), the z-score was 1.25 in [1]; 0.478 in assay [2]; -0.0162 in [3]; -0.217 in assay [4]; -0.34 in assay [5]; 0.0542 in assay [6]. Besides, the z-score in assay [7] was 0.0122 (inactive); in [8], -0.418; in assay [9], 1.12; in assay [10], 0.0255 (inactive); in [11], 0.507; in assay [12] it was -0.215 (inactive). The z-score in assay [13] was -0.0579 (inactive); in [15] it was 0.869 (inactive); in assay [16] it was -0.181 (inactive); in [17] it was 0.642 (inactive); in assay [18], -0.154 (inactive); in [19] it was 0.126. The composite z-score in [14] is 0.345 (inactive); in assay [20] it was 0.153.
As for `C=C(COC)/C(=C/C[C@H](OC(=O)c1ccncc1)c1ccccc1OCCO)c1cc(C(=O)OC)ccc1OC`, the z-score in [1] was -0.0954; in [2], 0.0589; in assay [3] it was -0.0472; in assay [4] it was -3.34; in assay [5] it was -1.58; in assay [6], 1.94. Besides, the z-score in assay [7] is -0.658 (inactive); in assay [8], -0.596; in assay [9] it was -0.159; in assay [10] it was 0.315 (inactive); in assay [11], -0.418; in assay [12], -0.0515 (inactive). The z-score in assay [13] is -2.16 (inactive); in assay [15], 0.367 (inactive); in assay [16] it was -0.567 (inactive); in [17], -1.31 (inactive); in assay [18] it was -1.21 (inactive); in [19] it was -1.58. In addition, the results for the composite z-score in [14] and in [20] were -2.32 (inactive) and -0.157, respectively.
